Bioassay records: PubChem, Broad Institute
aSyn 5UTR act: Activators via SNCA 5'UTR binding, MLPCN; alpha-synuclein 5'UTR reporter, activators screen; activity score, % (tested at 7.5 µM), hits read low; hit rate 7.1% among 300,000; AID 1814; in the data active = activity score below about -60%
* = called active by the depositor. These entries were drawn from the full list.

SMILES | aSyn 5UTR act
Cc1ccc(-c2nnc(SCc3ccccc3F)o2)cc1 | -81*
C=CCOc1c(CNc2cccc(C(=O)O)c2)cccc1OC | -78*
CCOC(=O)c1nn(-c2ccc(C)cc2)cc1C(=O)c1ccccc1 | -120*
C#Cc1cccc(NC(=O)c2ccc(Cl)cc2Cl)c1 | -185*
Cc1cc2oc(C(=O)Nc3nonc3C)c(C)c2cc1C | -175*
COc1cc(Cl)c(C)cc1NC(=O)c1ccc2c(c1)OCO2 | -84*
O=C(NCCc1ccccc1)c1cnc2ccccn2c1=O | -73*
O=C1OC(c2ccccc2)=C/C1=C/N1CCCCC1 | -185*
O=C(O)C1CCC(c2ccc(-c3ccccc3)cc2)CC1 (stereo not drawn) | -84*
CCOC(=O)c1c(NC(=O)c2cc(C)oc2C)sc(C(=O)Nc2ccc(Cl)cc2)c1C | -102*
CN(C)c1ccc(NC(=O)c2ccc([N+](=O)[O-])cc2Cl)cc1 | -76*
O=C(O)c1ccc(N/N=C/C(Br)=C/c2ccccc2)cc1 | -242*
O=C(/C=C/c1ccc(Cl)c(Cl)c1)Nc1cccnc1 | -102*
CC(=O)Nc1ccc(NC(=O)Nc2ccccc2)cc1 | -70*
O=C(/C=C/c1cccc([N+](=O)[O-])c1)c1ccc([N+](=O)[O-])o1 | 71
CC(C)Oc1ccc(C(=O)Nc2nnc(SCC(=O)N3CCOCC3)s2)cc1 | 98
Cc1ccc(NC(=O)N/C=C/c2ccccc2)cc1 | -92*
O=C(Nc1ccc(F)cc1)N1CCc2ccccc2C1 | -203*
CC1CCC(C(C)C)C(OC(=O)Cn2c(-c3ccccc3)[n+](C)c3ccccc32)C1 (stereo not drawn) | 77
O=C(O)Cc1sc(Nc2ccc(F)cc2)nc1-c1cccs1 | -132*
CCN(CC)C(=O)COc1ccc(-c2ccccc2)cc1 | -116*
O=C(N/N=C/c1cnc2ccccc2n1)c1cccc(F)c1 | -120*
O=S(=O)(Nc1ccc(-c2nc3cccnc3s2)cc1)c1ccc(Cl)s1 | -121*
Cc1ccc(O)c(C(=O)c2cnn(-c3ccccc3)c2)c1 | -68*
CC(C)C(=O)NC(c1cccc([N+](=O)[O-])c1)c1ccc2cccnc2c1O (stereo not drawn) | 91
SMILES | aSyn 5UTR act
CC(=O)NCCc1nc2cc(NC(=O)COc3cccc(C)c3)ccc2n1C | -62*
COc1ccc(/C=N/Nc2cc(C)nc3ccc(OC)cc23)c(OC)c1 | 117
O=C(Cn1c(/C=C/c2ccccc2)nc2ccccc21)Nc1ccc(F)cc1 | -72*
Cc1cc(NC(=O)c2cccs2)ncc1NC(=O)c1cccc(F)c1 | -129*
O=C(Nc1ccc2nsnc2c1)N1CCCCCC1 | -98*
CCCCN1CCc2c([nH]c3ccc(C)cc23)C1=O | -171*
O=c1c2ccccc2nc(SCc2nc3ccccc3s2)n1CCCO | -182*
O=C(Nc1ccc2c(c1)CCC2)c1ccc(F)c(S(=O)(=O)N2CCOCC2)c1 | -74*
Clc1ccc(-c2noc(CN3CCOCC3)n2)cc1 | -86*
COc1ccc(NC(=S)Nc2ccccn2)cc1 | -168*
COc1ccc(Cc2nnc(N/N=C/c3ccc(O)cc3)[nH]c2=O)cc1OC | 82
O=C(COc1ccccc1CNCc1ccccc1)Nc1ccccc1 | -91*
Cc1ccc(C(=O)Nc2sc3c(c2C#N)CCCCC3)cc1C | -191*
O=C(Nc1cccc(-c2csc(Nc3ccc(Cl)cc3)n2)c1)c1cc([N+](=O)[O-])cc(C(F)(F)F)c1 | -72*
O=C(Nc1ccc2c(c1)OCCO2)c1ccc(Cl)c(Cl)c1 | -131*
Cn1cccc1C(=O)C(=O)Nc1ccccc1C(F)(F)F | -130*
C/C(=C\C(=O)c1ccccc1)Nc1ccc(O)cc1 | -102*
CCOc1cc(/C=C2/NC(=S)NC2=O)ccc1OCc1ccc([N+](=O)[O-])cc1 | 62
CCOC(=O)/C(C#N)=C1/C=CN(c2ccc(C)cc2)C=N1 | -97*
Cc1[nH]c2ccc(C(=O)N3CCCCC3)cc2c1C | -112*
O=C(COc1ccccc1N1C(=O)c2ccccc2C1=O)c1ccc(Cl)cc1 | -87*
O=C(COc1ccc(Oc2ccccc2)cc1)NCc1cn2ccccc2n1 | 62
CCC(=O)c1ccc(OCC(O)Cn2nnc3ccccc32)cc1 (stereo not drawn) | -74*
COc1ccc(C(=O)Nc2cc3c4c(c2)CC(=O)N4CCC3)c(OC)c1 | -90*
Cc1cc2nn(-c3ccccc3)nc2cc1NC(=O)c1cccs1 | -196*
SMILES | aSyn 5UTR act
O=C(/C=C/c1ccc(Cl)c(Cl)c1)N1CCc2ccccc21 | -241*
COc1cc2c(cc1OC)CN(c1ncccc1[N+](=O)[O-])CC2 | -88*
Nc1ccc(C(=O)Nc2cccc(N)c2)cc1 | -67*
N#Cc1nc(COc2cccc(Cl)c2)oc1NCc1ccco1 | -105*
FC(F)Oc1ccc(C2N=C(c3ccccc3)NO2)cc1 (stereo not drawn) | -199*
Cc1cc(NC(=O)CSc2ccc(-c3ccc(Br)cc3)nn2)no1 | -67*
O=C(c1cc(COc2cccc(C(F)(F)F)c2)on1)N1C[C@H]2CC[C@H]1C2 | -117*
Nc1nc(Nc2ccccc2F)nc(N2CCCC2)c1[N+](=O)[O-] | -131*
Cn1c(C(=O)N2CCc3ccccc3C2)cc2oc3ccccc3c21 | -137*
COc1ccc(-c2nc3ccccc3n2OC(C)C(=O)O)cc1 (stereo not drawn) | -196*
O=C(O)CCCN1C(=O)/C(=C\c2ccco2)SC1=S | -141*
CN1C=C/C(=C\c2cc[n+](C)c3ccccc23)c2ccccc21 | 74
COc1ccc(COc2cccnc2N)cc1 | -91*
O=c1[nH]c2ccccc2n1CCCSc1cnc2ccccc2n1 | -64*
O=[N+]([O-])c1ccc(-c2nc(-c3ccncc3)no2)cc1 | -74*
Cc1cccc(C(=O)NCC(=O)OCC(=O)c2cc(C)n(CC3CCCO3)c2C)c1 (stereo not drawn) | -102*
CCn1cc(Cl)c(C(=O)Nc2cccc(C(F)(F)F)c2)n1 | -105*
CC(=O)Nc1ccc(N2N=C(C)C(N=Nc3ccccc3)C2=O)cc1 (stereo not drawn) | -98*
CCOC(=O)c1cc2c(s1)-c1c(C)cccc1OC2 | -164*
O=C(O)c1ccc(NC(=S)NC(=O)c2ccc(-c3ccccc3)cc2)cc1 | -97*
COc1cccc(NC(=S)NC(=O)/C=C/c2ccco2)c1 | -114*
O=S1(=O)C=C(Sc2nnc(-c3ccccc3)o2)c2ccccc21 | -118*
N#Cc1ccc(-c2csc(NC(=O)C3CC3)n2)cc1 | -64*
CCN(CC)S(=O)(=O)c1cccc(-c2cn3cc(C)ccc3n2)c1 | -78*
COc1ccc(C2=Nn3c(nnc3-c3ccccn3)SC2)cc1OC | 56
SMILES | aSyn 5UTR act
O=c1c2ccccc2cnn1-c1nc2ccccc2[nH]1 | 98
O=C(O)c1ccc(N/N=C/c2c[nH]c3ccccc23)cc1 | 79
Nc1ccccc1-c1nnc(-c2ccc(-c3ccccc3)cc2)o1 | -192*
CC(=O)N1CCN(c2ccc(NC(=O)c3ccc(C(C)(C)C)cc3)cc2)CC1 | -96*
O=C(NC1CCCCCCC1)NC1CCCCC1 | -127*
CCOC(=O)Cc1csc(NC(=O)c2cccs2)n1 | -176*
O=C(Nc1ccc2ccccc2c1)c1onc2c1CCCC2 | -71*
N/C(=N\OC(=O)c1ccccc1Cl)c1ccccn1 | 84
CCOC(=O)c1cnn2c(C)cc(-c3ccccc3)nc12 | -120*
Cc1ccc(NC(=O)c2cnccn2)cc1 | -82*
Nc1nc(CSc2nc3ccccc3[nH]2)cs1 | -76*
N#CCC(=O)Nc1ccc(C(=O)OCC(=O)c2ccc3c(c2)OCO3)cc1 | -89*
